# Measured values: the supplement of paper PMC3334620
# In all, about 33,000 sequences were measured (“E-score (-0.5 to 0.5)”: median about -0.011, highest 2% from about 0.28 on). The list comes from a sample in which the highest values are over-represented; it also holds similar and randomly drawn sequences.
# Biological target: T1, Gcr1 (UniProt P07261)
# T1 sequence: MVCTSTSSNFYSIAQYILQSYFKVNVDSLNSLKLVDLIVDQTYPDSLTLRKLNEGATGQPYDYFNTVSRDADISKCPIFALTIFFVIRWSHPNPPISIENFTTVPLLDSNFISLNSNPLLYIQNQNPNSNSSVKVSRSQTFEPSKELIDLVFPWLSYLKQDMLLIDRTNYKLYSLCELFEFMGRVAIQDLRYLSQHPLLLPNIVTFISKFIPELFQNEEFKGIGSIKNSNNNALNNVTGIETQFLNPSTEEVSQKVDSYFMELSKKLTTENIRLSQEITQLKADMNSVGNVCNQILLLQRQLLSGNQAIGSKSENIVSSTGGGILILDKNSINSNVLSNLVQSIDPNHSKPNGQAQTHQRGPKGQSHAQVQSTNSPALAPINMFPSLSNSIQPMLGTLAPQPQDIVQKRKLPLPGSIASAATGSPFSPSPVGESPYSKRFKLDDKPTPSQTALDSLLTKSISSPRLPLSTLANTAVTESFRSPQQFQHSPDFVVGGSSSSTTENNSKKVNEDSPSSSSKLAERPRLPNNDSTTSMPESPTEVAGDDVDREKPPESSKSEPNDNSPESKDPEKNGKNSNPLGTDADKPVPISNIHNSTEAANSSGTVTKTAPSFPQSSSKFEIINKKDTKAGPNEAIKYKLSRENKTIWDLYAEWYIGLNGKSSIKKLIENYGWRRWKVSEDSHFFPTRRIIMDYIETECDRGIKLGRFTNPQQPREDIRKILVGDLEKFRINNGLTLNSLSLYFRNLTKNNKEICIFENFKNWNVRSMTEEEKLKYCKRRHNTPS
# Assay: PBM E-score (8-mer binding enrichment) (E-score (-0.5 to 0.5)); higher = stronger / more preferred TF binding
# Settings: protein concentration: 100 nM; construct: GST-full length
# Experimental: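 Universal 'all 10-mer' protein binding microarrays (Agilent AMADID 015681) probed with GST-tagged S. cerevisiae TFs (full-length or DBD) made by in vitro transcription/translation (PURExpress), about 100-200 nM. Bound TF was detected with fluorescent anti-GST. Each ungapped 8-mer (which stands for itself and its reverse complement) is scored by the PBM enrichment score (E-score), a modified Wilcoxon-Mann-Whitney statistic from -0.5 to +0.5, computed with the Universal PBM Analysis Suite. Scale: above 0.35 generally sequence-specific binding.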
row,Sequence,PBM E-score
1,ATCAGGAG,0.0606
2,GCGTATAA,0.353
3,ACCGCGGC,0.143
4,ACTGCCAT,0.0395
5,TATTGCCA,0.00643
6,ACGCAGCG,0.244
7,AGGCCCCG,0.0239
8,CGATGCTA,0.266
9,GACTAACC,-0.136
10,CTCGGGCC,-0.107
11,GCGGAAAC,-0.0701
12,AACTGGAG,0.115
13,CAGGATCC,0.345
14,AGGGACCC,-0.0366
15,ATAAGAAA,0.171
16,AGGCTGCG,0.138
17,AGTAGACG,0.302
18,CCCACTCC,0.0066
19,AGATTCCT,0.399
20,CGTCCAAA,0.33
21,AGCATTCG,-0.235
22,GGGCTACC,0.302
23,TGCGTCCA,0.0639
24,ACGTCCCC,-0.0668
25,AATTCCAA,0.308

row,Sequence,PBM E-score
1,ACGACGGG,0.00739
2,AAGCAGGT,0.161
3,TCCGACAA,-0.0648
4,AGCACCAG,0.156
5,GCAGAAGC,0.0881
6,ATGGATAG,-0.00601
7,CCGGATGA,0.112
8,CGGGAACC,0.289
9,AAAGACTC,-0.195
10,CCCGACGG,-0.158
11,AAGAGAGC,-0.276
12,AGACGCCT,0.327
13,ACGAATCC,0.288
14,GCCAGCTA,-0.135
15,ACCCACTC,0.0683
16,CGTCCAAG,-0.0458
17,CTTCAGGA,0.268
18,ACGCAGAG,-0.141
19,ACATCCCC,0.0757
20,CAAGAAGC,0.24
21,ATTAGGCC,-0.116
22,AGGAGCCG,0.269
23,AAATCTTA,0.111
24,CCTGCTCA,-0.0926
25,TCTTCCAA,-0.0111

row,Sequence,PBM E-score
1,AGGCTTCG,0.00576
2,CAGTTCGG,0.0773
3,GGCGTCCA,0.436
4,CACCGAGA,-0.00934
5,GTCCACGA,-0.0295
6,CTAGACGC,0.0428
7,AAATGGAA,0.239
8,AGGGAGCG,0.0432
9,CCCAACGG,-0.0188
10,ACGCATCC,0.311
11,CGTTCCAC,0.0103
12,ACCCTGAA,0.192
13,ACGCCCTA,0.178
14,GGTATCGA,0.00098
15,ATTCCTAA,0.284
16,ACATCCTA,0.166
17,GGTAAAAC,-0.056
18,GATTCCCA,0.334
19,CAGTACCA,0.0486
20,CGTGGATC,0.00349
21,GGGAACCA,0.314
22,AAGAATCA,0.142
23,AAGGGCAC,-0.16
24,CCTCCTGC,-0.0964
25,AGTGGTGG,0.305

row,Sequence,PBM E-score
1,TGGAACCA,0.357
2,CTGGCACC,0.392
3,ACTCCCTA,-0.0517
4,AGGCGCTC,-0.0859
5,AGCCTTGA,-0.273
6,GAATGGAA,0.225
7,CAGCAACC,0.287
8,ACACGCCG,0.199
9,GCAACCAA,0.302
10,AAAGTGGC,0.295
11,CTCAATAC,-0.00463
12,ATTCCACG,0.0676
13,CGTTCCAA,0.03
14,TAAGCCGA,-0.177
15,GCACCAAC,0.197
16,GATTCCAC,0.382
17,CGCATCTC,0.0271
18,ACTCTTCC,-0.211
19,ATGGCGTC,0.319
20,GGGCTCCA,0.318
21,AAGCAGGA,0.0293
22,CTTCCTTA,0.153
23,ACTACGGG,0.00638
24,ACGGAAGT,-0.0172
25,CGCCAATA,0.144

row,Sequence,PBM E-score
1,CGGCGTCC,0.412
2,ATCCCATG,-0.0862
3,CTAACCAG,0.0668
4,AACTGGAC,0.198
5,AAAGCTCC,-0.0149
6,AAAGCCAC,0.0178
7,GCAATCGC,-0.113
8,ATTAGCTG,0.107
9,AGATGCCT,0.17
10,AGGAATAC,0.0815
11,ATAGTAAG,-0.0276
12,CCGCAACA,-0.0641
13,GCGCTTAC,-0.17
14,ACGGCTCA,-0.123
15,ACGTCCAC,0.104
16,AATTCCTA,0.0723
17,ACGAAGAA,-0.0157
18,AAGGTTCA,-0.179
19,ACCAATAA,0.0976
20,CACTCTGG,0.0408
21,CCAACCAA,0.0612
22,GTTTTGTA,0.0369
23,AAAGCCAA,0.0021
24,CGGACGCA,0.0459
25,AGCTAAAC,-0.126

row,Sequence,PBM E-score
1,AAAATAGT,0.0219
2,GGTTTGAC,0.0178
3,GACTGGCA,-0.0492
4,CGATAGAG,-0.0218
5,AGCTAGGA,0.0251
6,GAGGCTGC,0.253
7,GGCATCAA,0.0535
8,AGAAGCCG,0.399
9,AAAGGGTT,-0.0414
10,CGAAGCTA,0.198
11,GGAACCAA,0.31
12,ATTTCGGC,0.141
13,CTCTAAAC,0.0413
14,GGCGCCCC,0.308
15,CCGGCAAC,0.318
16,ATAATGGA,0.196
17,GTCCTGTA,0.168
18,ATCACTCC,-0.0513
19,CCCAGAAA,0.283
20,GTACTTTA,0.107
21,GGACGCCA,0.418
22,AGTGGCTG,0.312
23,ATACGAAT,0.113
24,CCTTCCAA,-0.0431
25,AGGATCCC,0.379

row,Sequence,PBM E-score
1,ACTGGAAA,0.0867
2,CGGCATCA,0.223
3,AATACAGA,-0.0124
4,GCGCAGCA,-0.0801
5,TCTCAAAA,0.137
6,TAATCCAA,0.134
7,CCCCCGGC,-0.0149
8,AACGCGGT,-0.107
9,TATACGCA,0.285
10,AAAGAATA,-0.0583
11,CGTGGAAC,-0.113
12,ATCTTCGC,-0.0394
13,GAGCGCCC,0.234
14,AGGGCTCC,0.143
15,GCGAATTA,-0.00089
16,CGGTGCCC,0.231
17,AAGTGGAT,0.136
18,CCATCCTA,0.0473
19,CCAGTTAG,0.0191
20,AAGAATAA,0.0669
21,ATAGAGGG,0.137
22,AAGGAAGG,-0.0778
